In PubChem BioAssay (EPA / NIEHS):
Active and inactive are the calls of the source. Rule for the calls: active = hit-call score of the fitted dose curve at least 0.9, where 1 is the maximum; inconclusive = response in the unintended direction; inactive = score below 0.9.

Test: Tanguay_ZF_120hpf_ActivityScore_legacy: (Legacy) Oregon State University Tanguay Lab 120 Hour Post-fertilization zebrafish Assay Score for Activity (AID 2283742)
Experimental: Tanguay_ZF_120hpf_legacy is a whole embryo, multiplexed endpoint assay using zebrafish larvae exposed for 120 hours post fertilization on a 96-well plate.Tanguay_ZF_120hpf_ActivityScore_legacy is one of one assay component(s) measured or calculated from the Tanguay_ZF_120hpf_legacy assay. It is designed to make measurements of developmental malformations and mortality as detected with brightfield microscopy and combines scoring from 18 other assay components measuring more specific morphologies.Data from the assay component Tanguay_ZF_120hpf_ActivityScore_legacy was analyzed into 1 assay endpoints. This assay endpoint, Tanguay_ZF_120hpf_ActivityScore_legacy, was analyzed in the positive analysis fitting direction relative to DMSO as the negative control and baseline of activity. Using a type of morphology reporter, gain-of-signal activity can be used to understand changes in developmentals as they relate to the whole embryo. To generalize the intended target to other relatable targets, this assay endpoint is annotated to the zebrafish development intended target family, where the subfamily is embryonic morphogenesis and mortality.
Zebrafish husbandry: Tropical 5D wild-type adult zebrafish were housed in at an approximate density of 1000 per 100 gallon tank at the Sinnhuber Aquatic Research Laboratory, Oregon State University, Corvallis, OR. Each tank was kept at standard laboratory conditions of 28C on a 14-h light/10-h dark photoperiod in fish water consisting of reverse osmosis water supplemented with a commercially available salt (Instant Ocean). Spawning funnels were placed into the tanks the night prior, and embryos were collected and staged. To increase bioavailability, the chorion was enzymatically removed using pronase (63.6mg/ml, >/= 3.5U/mg, Sigma-Aldrich: P5147) at 4 hours post fertilization (hpf) using a custom automated dechorionator.Chemical exposures: Six hpf dechorionated embryos were placed 1 embryo per well in a 96-well plate prefilled with 90 ul of EM using automated embryo placement systems (AEPS). Ten microliters of each row of dilution plate 2 was added to 2 exposure plates. The final DMSO concentration used was 0.64% (vol/vol). Thirty-two embryos were also exposed to 5uM trimethyltin chloride (positive control). Plates were sealed to prevent evaporation and foil covered to reduce light exposure and kept in a 28C incubator. Embryos were statically exposed until 120 hpf. At 24 hpf, embryos were assessed for photomotor response using a custom photomotor response analysis tool (PRAT) and for developmental toxicity endpoints (MO24: mortality at 24 hpf, DP: developmental progression, SM: spontaneous movement, and NC: notochord distortion). At 120 hpf, locomotor activity was measured using Viewpoint Zebralab and assessed for 18 endpoints. Zebrafish acquisition and analysis program (ZAAP), a custom program designed to inventory, acquire, and manage zebrafish data, was used to collect developmental endpoints as either present or absent (i.e., binary responses were recorded). If mortality occurred for an embryo (at either 24 or 120 hpf), the non-mortality endpoints were not measured.

| SMILES | outcome | AC50 |
| --- | --- | --- |
| CCn1nc(C)c2c1C(=O)NCC(c1ccc(O)cc1)=N2 | inactive | – |
| OCc1ccccc1 | inactive | – |
| O=C(O)c1cccc(C(=O)O)c1 | inactive | – |
| O=C1CN(N=Cc2ccc([N+](=O)[O-])o2)C(=O)N1 | inactive | – |
| O=S(=O)(O)c1ccc(N=Nc2c(O)ccc3cc(S(=O)(=O)O)ccc23)cc1 | inactive | – |
| O=C(NO)C1(NS(=O)(=O)c2ccc(Oc3ccc(F)cc3)cc2)CCOCC1 | inactive | – |
| CCCCCCCCCCCCCCCCOS(=O)(=O)O | inactive | – |
| Nc1ccn([C@@H]2O[C@H](CO)[C@@H](O)[C@@H]2O)c(=O)n1 | inactive | – |
| CCCCCCCCCCCCCCO | inactive | – |
| CCCCCCCCN(C)C | inactive | – |
| CCc1ccc(O)c(C(C)(C)C)c1 | inactive | – |
| CCCC(CCC)C(=O)O | inactive | – |
| NC(=O)N1c2ccccc2C=Cc2ccccc21 | – | 0.0251 µM (active) |
| OCC(CO)(CO)CO | inactive | – |
| CCCc1ccccc1 | inactive | – |
| CCN(CC)C(=S)SSC(=S)N(CC)CC | – | 0.831 µM (active) |
| C=CCc1cc(S(=O)(=O)c2ccc(O)c(CC=C)c2)ccc1O | inactive | – |
| OC(CCl)CCl | inactive | – |
| CCOC(N)=O | inactive | – |
| NNC(=O)c1ccncc1 | inactive | – |

| SMILES | outcome | AC50 |
| --- | --- | --- |
| COc1cc(C(C)C)c2c(c1)S(=O)(=O)N(COc1cc(=O)n3cccc(OCCN4CCCCC4)c3n1)C2=O | – | 7.72 µM (active) |
| CCCCC(CC)C(=O)OCCOCCOCCOC(=O)C(CC)CCCC (stereo not given) | inactive | – |
| NC(=O)NN=Cc1ccc([N+](=O)[O-])o1 | inactive | – |
| C=CN1CCCC1=O | inactive | – |
| Cc1ccc(S(=O)(=O)NC(=O)NN2CCCCCC2)cc1 | inactive | – |
| OCCOCCOCCO | inactive | – |
| NC(N)=O | inactive | – |
| CC(C)CCCCCCOC(=O)C1CCCCC1C(=O)OCCCCCCC(C)C (stereo not given) | inactive | – |
| CC1(C)C(=O)N(Cl)C(=O)N1Cl | inactive | – |
| OC[C@H]1O[C@@H]2O[C@H]3[C@H](O)[C@@H](O)[C@@H](O[C@H]4[C@H](O)[C@@H](O)[C@@H](O[C@H]5[C@H](O)[C@@H](O)[C@@H](O[C@H]6[C@H](O)[C@@H](O)[C@@H](O[C@H]7[C@H](O)[C@@H](O)[C@@H](O[C@H]1[C@H](O)[C@H]2O)O[C@@H]7CO)O[C@@H]6CO)O[C@@H]5CO)O[C@@H]4CO)O[C@@H]3CO | inactive | – |
| OC(Cn1cncn1)(Cn1cncn1)c1ccc(F)cc1F | inactive | – |
| O=C(O)c1ccc2c(c1)nc(C(=O)NC1CCN(C3CC3)CC1)n2Cc1cc(-c2ccc(Cl)s2)on1 | inactive | – |
| O=C(O)c1cccc(C[C@@H]2COc3ccc(OCc4nc5cc(F)ccc5s4)cc3[C@@H]2O)c1 | – | 37.3 µM (active) |
| COc1cc2c(c(OC)c1OC)-c1ccc(OC)c(=O)cc1[C@@H](NC(C)=O)CC2 | – | 36.4 µM (active) |
| Cn1c(=O)c2[nH]cnc2n(C)c1=O | inactive | – |
| NC(=O)N(O)[C@@H]1COc2cc(OCc3ccccc3)ccc21 | inactive | – |
| CCc1cccc(CC)c1N | inactive | – |
| CCCCOC(=O)c1ccccc1 | inactive | – |
| Cc1ncc([C@@H](CCCCCCc2ccc3c(n2)NCCC3)CC(=O)O)cn1 | inactive | – |
| COS(C)(=O)=O | inactive | – |
